Screening data as filed in PubChem BioAssay.
A selection: hits, their analogues and other compounds. The true share with any hit is near 28%.
PLK1 PBD inh: blocks phosphopeptide binding to human Plk1 polo box domain | Plk1 PBD phosphopeptide binding, fluorescence polarization | inhibition, %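 (tested at about 20 µM)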 | P53350 | 97,000 tested, 0.13% active; in the data active = inhibition above about 34%, passing the limit was not always enough
Target sequence (P53350 whole entry, looked up, the tested form may be a part): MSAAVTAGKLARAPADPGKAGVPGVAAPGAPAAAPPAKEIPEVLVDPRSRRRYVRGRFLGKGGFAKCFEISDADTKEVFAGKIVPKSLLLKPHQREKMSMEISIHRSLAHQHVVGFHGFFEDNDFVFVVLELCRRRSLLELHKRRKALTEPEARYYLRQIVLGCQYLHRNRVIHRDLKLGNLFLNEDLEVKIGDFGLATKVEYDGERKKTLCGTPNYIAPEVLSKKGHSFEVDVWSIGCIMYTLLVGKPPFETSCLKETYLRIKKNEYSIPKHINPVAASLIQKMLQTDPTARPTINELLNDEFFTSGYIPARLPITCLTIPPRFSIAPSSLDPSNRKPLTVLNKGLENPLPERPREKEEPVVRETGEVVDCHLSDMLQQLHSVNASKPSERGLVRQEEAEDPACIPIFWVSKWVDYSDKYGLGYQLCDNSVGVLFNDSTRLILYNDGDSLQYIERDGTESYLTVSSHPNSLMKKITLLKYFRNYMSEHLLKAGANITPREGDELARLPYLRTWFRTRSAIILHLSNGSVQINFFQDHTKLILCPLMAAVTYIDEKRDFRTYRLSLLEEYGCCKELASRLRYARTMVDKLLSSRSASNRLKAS
PLK1 inh: blocks human PLK1 kinase activity; P53350; recombinant PLK1 kinase, TR-FRET peptide phosphorylation; inhibition, % at 10 µM; 97,000 tested, 0.53% active; AID 619;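 active = inhibition of 50% or more in the single-concentration screen; inactive = inhibition below 50%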
CYP2C9 activ: activators of human CYP2C9. activation factor at 5 µM. recombinant CYP2C9, luciferin-H conversion, luminescence; hits give high values; factor 1 = untreated enzyme, 0 = blocked. P11712. 96,000 tested, 1.4% active;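 active = activation factor of 2 or more for CYP2C9 at a 5 µM dose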
CYP2C9 inh: human CYP2C9 inhibition | P11712 | CYP2C9 Supersomes, luciferin-H conversion, luminescence | inhibition, % at 5 µM | 96,000 tested, 20% active;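 active = blocking of liver enzyme CYP2C9 beyond about 50% at 5 µM, limit read from the data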
CYP2C19 inh: blocks human cytochrome P450 2C19 | 96,000 tested, 21% active | CYP2C19 Supersomes, luciferin-H EGE luminescence, 30 min | inhibition, % at 5 µM | P33261;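 active = CYP2C19 inhibition above a set limit at 5 µM in the primary screen, cut at about 50% in these data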
CYP2C19 act: increases human CYP2C19 enzyme activity; P33261; recombinant CYP2C19, luciferin-H EGE luminescence; hits give high values; 0 = fully inhibited enzyme, 1 = untreated enzyme; activation factor at 5 µM; 96,000 tested, under 10 active;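 active = activation factor of at least 2 at 5 µM in the primary screen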
A number is an active result.

Screening CCCOc1cc(N(CC)CC)ccc1/C=C(/C#N)c1nc2ccc(C)cc2[nH]1 returned PLK1 PBD inh inactive, PLK1 inh inactive, CYP2C9 activ inactive, CYP2C9 inh 58, CYP2C19 inh inactive and CYP2C19 act inactive.
`C/C(=C\C(=O)Nc1nccs1)c1ccccc1` gave PLK1 PBD inh inactive, PLK1 inh inactive, CYP2C9 activ inactive, CYP2C9 inh inactive, CYP2C19 inh inactive and CYP2C19 act inactive.
For COc1ccc(OC)c(NS(=O)(=O)c2cc(OC)ccc2OC)c1 the results were PLK1 PBD inh inactive, PLK1 inh inactive, CYP2C9 activ inactive, CYP2C9 inh 59.2, CYP2C19 inh 95.5 and CYP2C19 act inactive.
`COc1ccc(S(=O)(=O)NC2CCCC2)cc1Br` gave PLK1 PBD inh inactive, PLK1 inh inactive, CYP2C9 activ 2.4, CYP2C9 inh inactive, CYP2C19 inh 97 and CYP2C19 act inactive.
`CCOC(=O)Cn1c(C)cc(=O)c2ccccc21` gave PLK1 PBD inh inactive, PLK1 inh inactive, CYP2C9 activ inactive, CYP2C9 inh inactive, CYP2C19 inh inactive and CYP2C19 act inactive.
`CCc1ccc(N=CC23c4ccccc4C(c4ccccc42)C2C(=O)N(c4ccc(OC)cc4)C(=O)C23)cc1` (stereo not given) gave PLK1 PBD inh inactive, PLK1 inh inactive, CYP2C9 activ inactive, CYP2C9 inh inactive, CYP2C19 inh inactive and CYP2C19 act inactive.
For Cc1ccc(-n2c(Cn3nc(C(F)F)cc3C(F)F)n[nH]c2=S)cc1 the results were PLK1 PBD inh inactive, PLK1 inh inactive, CYP2C9 activ inactive, CYP2C9 inh inactive, CYP2C19 inh inactive and CYP2C19 act inactive.
For O=C(Oc1ccccc1C(=O)N1CCOCC1)c1cccc(Br)c1 the results were PLK1 PBD inh inactive, PLK1 inh inactive, CYP2C9 activ inactive, CYP2C9 inh inactive, CYP2C19 inh inactive and CYP2C19 act inactive.
For COc1cc2cc(Br)cc(Br)c2nc1C the results were PLK1 PBD inh inactive, PLK1 inh inactive, CYP2C9 activ inactive, CYP2C9 inh inactive, CYP2C19 inh inactive and CYP2C19 act inactive.
`O=C(O)c1ccc(COc2ccc3c4c(c(=O)oc3c2)CCC4)o1` gave PLK1 PBD inh inactive, PLK1 inh inactive, CYP2C9 activ inactive, CYP2C9 inh inactive, CYP2C19 inh inactive and CYP2C19 act inactive.
COC(=O)c1ccc(Cl)c(NS(=O)(=O)c2ccc3c(c2)OCCO3)c1 was read as PLK1 PBD inh inactive, PLK1 inh inactive, CYP2C9 activ inactive, CYP2C9 inh inactive, CYP2C19 inh 87 and CYP2C19 act inactive.
`O=C(Cc1ccc(NS(=O)(=O)c2ccc(F)cc2)cc1)NCc1ccccc1` gave PLK1 PBD inh inactive, PLK1 inh inactive, CYP2C9 activ inactive, CYP2C9 inh 94, CYP2C19 inh 76 and CYP2C19 act inactive.
Screening COCCOC(=O)c1c(C)oc2ccc(NS(=O)(=O)c3ccccc3)cc12 returned PLK1 PBD inh inactive, PLK1 inh inactive, CYP2C9 activ inactive, CYP2C9 inh 65.1, CYP2C19 inh 62.7 and CYP2C19 act inactive.
`C=C(C)CSc1nnc(-c2cccc(Cl)c2)n1N` gave PLK1 PBD inh inactive, PLK1 inh inactive, CYP2C9 activ inactive, CYP2C9 inh inactive, CYP2C19 inh 58 and CYP2C19 act inactive.
C=CCN1C(=O)C(O)=C(C(C)=O)C1c1ccccc1F (stereo not given) was read as CYP2C9 activ inactive, CYP2C9 inh inactive, CYP2C19 inh inactive and CYP2C19 act inactive.
CCN(CC)C(=O)C1=C(C)NC(=O)NC1c1c(F)cccc1Cl (stereo not given) was read as PLK1 PBD inh inactive, PLK1 inh inactive, CYP2C9 activ inactive, CYP2C9 inh inactive, CYP2C19 inh inactive and CYP2C19 act inactive.
`COCCn1c(SCC(=O)Nc2cccc(C(=O)OC)c2)nc2ccccc2c1=O` gave PLK1 PBD inh inactive, PLK1 inh inactive, CYP2C9 activ inactive, CYP2C9 inh 55.6, CYP2C19 inh inactive and CYP2C19 act inactive.
For COc1ccc2c(c1)CCc1c(C(=O)NCc3cccnc3)noc1-2 the results were PLK1 PBD inh inactive, PLK1 inh inactive, CYP2C9 activ inactive, CYP2C9 inh inactive, CYP2C19 inh inactive and CYP2C19 act inactive.
Screening Cc1csc(-c2cnn(-c3ccccc3)c2NC(=O)c2cccc(C(F)(F)F)c2)n1 returned PLK1 PBD inh inactive, PLK1 inh inactive, CYP2C9 activ inactive, CYP2C9 inh inactive, CYP2C19 inh inactive and CYP2C19 act inactive.
Screening Cc1ccc(Cn2c(=O)c3ccccc3n3c(CCC(=O)O)nnc23)cc1 returned PLK1 PBD inh inactive and PLK1 inh inactive.
N#Cc1nc(COc2ccccc2Cl)oc1NCc1ccc(F)cc1 was read as PLK1 PBD inh inactive, PLK1 inh inactive, CYP2C9 activ inactive, CYP2C9 inh inactive, CYP2C19 inh inactive and CYP2C19 act inactive.
Screening Cc1nc(SCC(=O)N2CCN(C(=O)c3ccco3)CC2)c2c(C)c(C)sc2n1 returned PLK1 PBD inh inactive, PLK1 inh inactive, CYP2C9 activ inactive, CYP2C9 inh 73, CYP2C19 inh 51 and CYP2C19 act inactive.
Screening O=C(OC(C(=O)NC1CCCC1)c1ccccc1F)c1ccco1 (stereo not given) returned PLK1 PBD inh inactive, PLK1 inh inactive, CYP2C9 activ inactive, CYP2C9 inh 69, CYP2C19 inh inactive and CYP2C19 act inactive.
`Cn1nnnc1SCCOc1ccc(C#N)cc1` gave PLK1 PBD inh inactive, PLK1 inh inactive, CYP2C9 activ inactive, CYP2C9 inh inactive, CYP2C19 inh 62 and CYP2C19 act inactive.
For COC(=O)C(C)Sc1nnc(Cc2cc(=O)[nH]c(=O)[nH]2)n1-c1cccc(OC)c1 (stereo not given) the results were PLK1 PBD inh inactive, PLK1 inh inactive, CYP2C9 activ inactive, CYP2C9 inh inactive, CYP2C19 inh inactive and CYP2C19 act inactive.
For COc1ccc(CSc2nnnn2Cc2ccccc2)cc1OC the results were CYP2C9 activ inactive, CYP2C9 inh 75, CYP2C19 inh 89 and CYP2C19 act inactive.
For Cn1c(=O)c2c(SCc3cccnc3)nc(C3CC3)nc2n(C)c1=O the results were PLK1 PBD inh inactive, PLK1 inh inactive, CYP2C9 activ inactive, CYP2C9 inh 56.6, CYP2C19 inh 87.9 and CYP2C19 act inactive.
`Cc1cccc(N2CCN(S(=O)(=O)c3ccc4c(c3)CCN4C(=O)CCC(=O)O)CC2C)c1` (stereo not given) gave PLK1 PBD inh inactive, PLK1 inh inactive, CYP2C9 activ inactive, CYP2C9 inh inactive, CYP2C19 inh inactive and CYP2C19 act inactive.
`CCCn1c(CNC(=O)c2cccs2)nc2ccccc21` gave PLK1 PBD inh inactive, PLK1 inh inactive, CYP2C9 activ inactive, CYP2C9 inh inactive, CYP2C19 inh inactive and CYP2C19 act inactive.
Screening N#Cc1ccccc1NC(=O)CSc1nccn1CCc1ccccc1 returned PLK1 PBD inh inactive, PLK1 inh inactive, CYP2C9 activ inactive, CYP2C9 inh inactive, CYP2C19 inh 58.7 and CYP2C19 act inactive.
CCCCN(CC)CCNc1c(NC2CCN(C(=O)OCC)CC2)c(=O)c1=O was read as PLK1 PBD inh inactive, PLK1 inh inactive, CYP2C9 activ inactive, CYP2C9 inh 66, CYP2C19 inh inactive and CYP2C19 act inactive.
